In the library only some 11% were active in any assay of this set; here they are far more common.
Pf growth 48h – Primary qHTS for delayed death inhibitors of the malarial parasite plastid, 48 hour incubation; actives 5.9% (n = 310,000); Potency, µM (titrated, usually from 28.7 µM), for inactives: at the highest dose activity change, negative = inhibition, hits mostly inhibitors; P. falciparum luciferase growth in erythrocytes, 48 h
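Firefly luciferase activity from engineered P. falciparum reports growth; inhibitors lower the luminescent signal. Cultures contained 2% hematocrit erythrocytes at 0.1% final parasitemia.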
AmpC no deterg – qHTS Inhibitors of AmpC Beta-Lactamase (assay without detergent) | AmpC nitrocefin hydrolysis, absorbance 480 nm, 0.0001% Triton | Potency, µM (highest dose often 57.1 µM), for inactives: at the top dose activity change, negative = inhibition, usual class: inhibitors | actives 0.52% (n = 330,000) | AID 485341, 2010;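 note: plate controls were no compound for no effect and no enzyme for full effect; nearly all actives have a fitted effect of over 20% in size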
Target sequence (P00811 whole entry, looked up): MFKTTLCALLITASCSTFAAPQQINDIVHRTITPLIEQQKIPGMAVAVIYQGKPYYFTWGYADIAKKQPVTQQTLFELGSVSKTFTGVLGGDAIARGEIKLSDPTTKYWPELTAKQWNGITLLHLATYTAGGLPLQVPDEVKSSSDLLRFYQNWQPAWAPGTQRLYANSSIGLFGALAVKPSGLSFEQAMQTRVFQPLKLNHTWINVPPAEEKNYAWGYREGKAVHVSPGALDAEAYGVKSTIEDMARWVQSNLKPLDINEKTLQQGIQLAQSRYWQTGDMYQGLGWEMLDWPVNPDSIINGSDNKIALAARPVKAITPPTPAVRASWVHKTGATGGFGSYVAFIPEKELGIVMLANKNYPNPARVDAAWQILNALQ
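AmpC (5.3 nM in the dispensed reagent) in 20 mM phosphate pH 7.0 with 0.01% (detergent screen) or 0.0001% Triton X-100 was preincubated with compounds for 15 min at room temperature. Nitrocefin was then added from an 800 uM solution, and hydrolysis was followed at 480 nm.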
HCV inh – qHTS Assay for Inhibitors of Hepatitis C Virus (HCV). Huh7.5.1 HCVcc-Cre infection, luciferase reporter, 44 h. Potency, µM (highest dose often 41.8 µM), inactives show top-dose activity change, negative = inhibition, usual class: inhibitors. actives 3.4% (n = 340,000). AID 651820, 2012
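A cell-based infection assay in which seeded cells (1,000 per well) receive test compound after 4 h, are inoculated with HCVcc-Cre at approximately 0.5 moi, and are incubated 44 h before luminescence detection.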
AmpC inh detg – qHTS Inhibitors of AmpC Beta-Lactamase (assay with detergent); Potency, µM (series often up to 114 µM), for the others: top-dose activity change, negative = inhibition, actives largely listed as inhibitors; P00811; AmpC hydrolysis of nitrocefin, absorbance 480 nm, 0.01% Triton; AID 485294, 2010; actives 0.041% (n = 370,000);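 note: 0% = no-compound wells and -100% = no-enzyme wells; nearly all actives have a fitted effect of over 25% in size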
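20 mM phosphate pH 7.0 + 0.01% (detergent screen) or 0.0001% Triton X-100; 5.3 nM AmpC reagent; cpd preinc 15 min RT; nitrocefin (800 uM stock) to start; A480 q20 s × 4 min; Activity was normalised to no-enzyme and no-compound control wells.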
AMA1 RON2 block – qHTS for Inhibitors of AMA1-RON; Towards Development of Antimalarial Drug Lead: Primary Screen; Plasmodium falciparum AMA1 (3D7) - RON2 peptide interaction; AlphaScreen AMA1-biotinylated RON2 peptide binding; Potency, µM (doses to about 58.2 µM), for inactives: at the highest dose activity change, negative = inhibition, usual class: inhibitors; actives 0.2% (n = 360,000); AID 720542, 2013;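 note: 0% = vehicle wells and -100% = peptide control; nearly all actives have a fitted effect of over 45% in size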
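AMA1 (3D7) with his tag at 25 nM final met compounds first, then biotinylated RON2 peptide at 25 nM; detection used donor plus acceptor beads, 10 µg/mL apiece, read by AlphaScreen after 30 min at room temperature.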
Pf growth 96h – Primary qHTS for delayed death inhibitors of the malarial parasite plastid, 96 hour incubation; Potency, µM (titrated, usually from 28.7 µM), for inactives: at the top dose activity change, negative = inhibition, actives largely listed as inhibitors; actives 6.9% (n = 320,000); P. falciparum luciferase reporter growth, 96 h; AID 504834, 2011
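Parasite growth measured via integrated firefly luciferase reporter in P. falciparum. Infected erythrocytes at 2% hematocrit, 0.05% parasitemia final were treated 96 hours at 37 C under 5% CO2, and luminescence was read.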
Numbers without * were called inactive; ! = repeats disagree; [ ] = dose if it differs, or a comment. Calls come from the whole dose curve; as a rule, active = well fitted curve in the direction sought with a large enough effect; inconclusive = small, poorly fitted or top-dose-only effect, or another doubt; inactive = no such curve, though single readings can be large; an effect the other way counts as inactive or inconclusive. Unless noted, % is set by controls: 0 for no effect and ±100 for the full control effect; potency is the fitted concentration of half-maximal effect.

How did CSCCC(NC(=O)c1ccccc1Cl)C(=O)Nc1ccc(C)c(S(=O)(=O)N2CCOCC2)c1 (stereo not drawn) do in these assays?
Pf growth 48h: 9.28µM*; AmpC no deterg: 24.8%; HCV inh: -2.6%; AmpC inh detg: 8.1%; AMA1 RON2 block: -10.7%; Pf growth 96h: inconclusive

How did O=C(CCCn1c2ccccc2c(=O)c2ccccc21)Nc1cccc(Cl)c1 do in these assays?
AmpC inh detg: 12.2%

Results for COc1ccccc1/C=C/c1nc(C#N)c(NC2CCCCC2)o1 ?
AmpC inh detg: 3.3%

Results for CC1CCN(S(=O)(=O)c2ccc3ncn(CC(=O)Nc4ccccc4C(F)(F)F)c(=O)c3c2)CC1 ?
AmpC inh detg: -1.2%

How did O=C(NCc1ccccc1Br)c1ccc2nc(N3CCCCC3)sc2c1 do in these assays?
AmpC inh detg: -5.5%

Results for Cc1ccccc1CN1CCCN(CC(=O)Nc2ccc(F)cc2)S1(=O)=O ?
AmpC inh detg: 17.7%

Results for Cc1ccc(C)c(N2CCN(C(=O)CN3CCSc4ccc(S(=O)(=O)N(C)C)cc43)CC2)c1 ?
AmpC inh detg: 16.4%

Results for Cn1c(=N)n(CC(O)c2cccc3ccccc23)c2ccccc21 (stereo not drawn) ?
AmpC no deterg: -4.3%; HCV inh: 11.2µM*; AmpC inh detg: -1.4%; AMA1 RON2 block: 10.8%

What do the screens show for `CCCN1CCC(NC(=O)CC2C(=O)NCCN2Cc2ccccc2C)CC1` (stereo not drawn)?
Pf growth 48h: 24.4%; AmpC no deterg: 25.9%; HCV inh: 9.0%; AmpC inh detg: -14.2%; AMA1 RON2 block: 13.4%; Pf growth 96h: 10.4µM*

Results for COc1ccc(N2C(=O)CCC(C(=O)O)C2c2ccc(F)cc2)cc1 (stereo not drawn) ?
Pf growth 48h: 4.1%; AmpC no deterg: -8.3%; HCV inh: -12.6%; AmpC inh detg: 3.5%; AMA1 RON2 block: -11.9%; Pf growth 96h: 2.62µM*

How did COc1ccc(-c2cc(C(F)(F)F)nc(SCCC(=O)NCc3ccccc3)n2)cc1 do in these assays?
Pf growth 48h: 14.7µM*; AmpC no deterg: -7.3%; HCV inh: inconclusive; AmpC inh detg: -3.1%; AMA1 RON2 block: -0.5%

What do the screens show for `Cc1ccc(NS(=O)(=O)c2ccc3c(c2)NC(=O)CCS3)cc1F`?
Pf growth 48h: 9.28µM*; AmpC no deterg: -16.3%; HCV inh: -9.9%; AmpC inh detg: 2.4%; AMA1 RON2 block: -3.8%; Pf growth 96h: -19.6%

What do the screens show for `Cc1nc(Nc2ccc(Cl)cc2Cl)sc1C(=O)Nc1ccccc1`?
Pf growth 48h: inconclusive; AmpC no deterg: -18.7%; HCV inh: 10µM*; AmpC inh detg: -9.7%; AMA1 RON2 block: 4.7%; Pf growth 96h: 11.7µM*

How did CCCN(CCC)C(=O)c1cc2c(=O)[nH]c3ccc(C)cc3c2s1 do in these assays?
Pf growth 48h: inconclusive; AmpC no deterg: 6.7%; HCV inh: 11.2µM*; AmpC inh detg: 5.4%; AMA1 RON2 block: -1.5%; Pf growth 96h: 2.2%

What do the screens show for `O=C(/C=C/c1ccc(O)c([N+](=O)[O-])c1)c1ccc2ccccc2c1`?
Pf growth 48h: inconclusive; AmpC no deterg: -49.3%; HCV inh: 10.1%; AmpC inh detg: -0.8%; AMA1 RON2 block: inconclusive; Pf growth 96h: inconclusive

How did Cc1noc(/C=C/N(C)C)c1S(=O)(=O)N1CCCC(C(=O)N2CCCCC2)C1 (stereo not drawn) do in these assays?
Pf growth 48h: 9.28µM*; AmpC no deterg: 39.1%; HCV inh: -2.2%; AmpC inh detg: inconclusive; AMA1 RON2 block: -1.8%; Pf growth 96h: -5.1%

Results for O=C(NCc1nnc(SCc2ccccc2)n1-c1ccccc1)C12CC3CC(CC(C3)C1)C2 ?
Pf growth 48h: inconclusive; AmpC no deterg: 60.6%; HCV inh: inconclusive; AmpC inh detg: -2.5%; AMA1 RON2 block: -3.3%[11.6 µM]; Pf growth 96h: inconclusive

How did CCn1c(SCc2ccccc2)nnc1-c1cccs1 do in these assays?
Pf growth 48h: 9.28µM*; AmpC no deterg: -8.6%; HCV inh: 1.7%; AmpC inh detg: inconclusive; AMA1 RON2 block: 5.2%; Pf growth 96h: inconclusive

Results for Cc1cc(Br)ccc1NC(=O)c1coc(=O)c2ccccc12 ?
AmpC inh detg: -9.1%

How did Cc1ccc(C)c(N2CCN(C(=O)Cn3c(-c4cccs4)cc4ccccc43)CC2)c1 do in these assays?
AmpC inh detg: -0.5%

What do the screens show for `O=C(N/N=C/c1ccc(Cl)cc1Cl)c1cccc(N2CCCC2=O)c1`?
Pf growth 48h: inconclusive; AmpC no deterg: 30.0%; HCV inh: inconclusive; AmpC inh detg: 2.1%; AMA1 RON2 block: 7.9%; Pf growth 96h: -27.5%

Results for CC(C)(C)n1nnnc1C(c1cccs1)N(Cc1ccccc1)Cc1cccnc1 (stereo not drawn) ?
Pf growth 48h: inconclusive; AmpC no deterg: -11.5%; HCV inh: -2.1%; AmpC inh detg: inconclusive; AMA1 RON2 block: 14.0%; Pf growth 96h: -20.6%

Results for CCOC(=O)CSc1nc2cc3c(cc2c(=O)n1Cc1ccc(C(=O)NCCc2ccc(OC)c(OC)c2)cc1)OCO3 ?
AmpC inh detg: 4.3%

What do the screens show for `CN1CCN(S(=O)(=O)c2ccc(NC(=O)c3cccc(S(=O)(=O)N4CCCC4)c3)cc2)CC1`?
Pf growth 48h: 11.7µM*; AmpC no deterg: 85.7%; HCV inh: inconclusive; AmpC inh detg: -13.8%; AMA1 RON2 block: -2.2%; Pf growth 96h: inconclusive

Results for O=C(NC1CCCCC1)C(c1ccc2ncccc2c1)N(Cc1ccc(F)cc1)C(=O)c1cccs1 (stereo not drawn) ?
Pf growth 48h: 8.28µM*; AmpC no deterg: -4.2%; HCV inh: inconclusive; AmpC inh detg: inconclusive; AMA1 RON2 block: -6.0%; Pf growth 96h: 10.4µM*

Results for Cc1nc(N2CCOCC2)[nH]c(=O)c1CCC(C)C ?
Pf growth 48h: 8.2%; AmpC no deterg: -9.0%; HCV inh: 13.9%; AmpC inh detg: -5.0%; AMA1 RON2 block: 25.5%

How did O=C(Cn1c(=O)c2cccn2c2ccccc21)Nc1cc(F)ccc1F do in these assays?
Pf growth 48h: -3.1%; AmpC no deterg: -46.0%; HCV inh: 11.2µM*; AmpC inh detg: -0.6%; AMA1 RON2 block: -11.1%; Pf growth 96h: -20.9%

Results for O=c1c2ccccc2n(Cc2c(F)cccc2Cl)c(=O)n1CCc1ccccc1 ?
AmpC inh detg: 14.7%

Screening results: PubChem BioAssay, National Center for Advancing Translational Sciences (NCATS)
